The full ranking holds about 35,000 sequences; the median of “fluorescence intensity (a.u.)” is about 10,000, and the highest 2% start at about 52,000. Many of the other results were omitted from the sample, so the highest values are more common in it than they were.
target: T1, OsWOX13 (Oryza sativa, UniProt Q5QMM3 1-267); test: protein-binding microarray (RPBM); PBS, 2% BSA, 51.3 ng/ul salmon testes DNA, 50 uM zinc acetate, 200 nM TF, 25 C, 1 h; high values mean tight binding; conditions: protein: recombinant; tags: N-terminal polyhistidine and DsRed monomer fusion (pET32a); label: CyDye5-dUTP incorporated in the synthesized complementary strand; 3' TTTTT single-stranded linker to array surface; dsDNA, one strand shown
T1 sequence: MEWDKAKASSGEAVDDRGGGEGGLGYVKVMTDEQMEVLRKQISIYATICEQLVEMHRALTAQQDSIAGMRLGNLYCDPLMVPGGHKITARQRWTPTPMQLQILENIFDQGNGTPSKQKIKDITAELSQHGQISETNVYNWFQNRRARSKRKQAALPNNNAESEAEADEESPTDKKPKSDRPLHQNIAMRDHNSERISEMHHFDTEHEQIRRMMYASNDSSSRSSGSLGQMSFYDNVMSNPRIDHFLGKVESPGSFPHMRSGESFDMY
Method in brief: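 Transcription factors, each fused N-terminally to a polyhistidine tag and DsRed, were expressed in E. coli BL21-CodonPlus and purified on Ni–NTA. A custom Agilent array was made double-stranded by primer extension with Cy5-dUTP and blocked with 2% BSA. It was incubated with 200 nM protein in PBS, 2% BSA, salmon testes DNA and 50 µM zinc acetate at 25 °C for 1 h, then washed. The binding signal is per-feature fluorescence intensity (arbitrary units) read on an Axon 4000B scanner.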

Row | Sequence | binding signal
1 | GCTGATTGATTCATTCTGATCTGAACATATAGACAACCATCGGAGTCACCTAGTGCAG | 54700 fluorescence intensity (a.u.)
2 | CGTAATTAGTAGGTTGATTACTATTTGCTAATCATAAGTGCGGAGTCACCTAGTGCAG | 65200 fluorescence intensity (a.u.)
3 | ACTCAATCTTATTAACTTAAATTGAACTTGAACAAGAGAACGGAGTCACCTAGTGCAG | 22000 fluorescence intensity (a.u.)
4 | GTATAAATTTGGACAGATTGTGATTAGATTTATAGTCCTACGGAGTCACCTAGTGCAG | 29800 fluorescence intensity (a.u.)
5 | CATAATTGGTAAATTTGCGGGTTCAATTCCTGCTGGATGCCGGAGTCACCTAGTGCAG | 59500 fluorescence intensity (a.u.)
6 | GTTGAATGTTTTGTATGATTTGAACCTGAAAACTGCATGACGGAGTCACCTAGTGCAG | 7380 fluorescence intensity (a.u.)
7 | TAGTGATTTGAAAATACGGGTGCAAACAATGGAGCAACAACGGAGTCACCTAGTGCAG | 3560 fluorescence intensity (a.u.)
8 | TGCAATAAATTATAGATGACTGAACATTTACACTCTACAGCGGAGTCACCTAGTGCAG | 15300 fluorescence intensity (a.u.)
9 | ATTGATTGATAAACCCTACTGCTTCTCGCCGCCGCCGCCGCGGAGTCACCTAGTGCAG | 55100 fluorescence intensity (a.u.)
10 | ATGGGAGGTGAGATTGGGATTGGGAAATAAATGAATGGCTCGGAGTCACCTAGTGCAG | 5250 fluorescence intensity (a.u.)
11 | TTCTAATCAAGCTTTCTGGTTAATTTCTCTATGAATTTAACGGAGTCACCTAGTGCAG | 5250 fluorescence intensity (a.u.)
12 | ATAATTTGATCAAATTACATGTGATTTTGTGAAATTTACACGGAGTCACCTAGTGCAG | 39700 fluorescence intensity (a.u.)
13 | CACATGCAAATTATCGTGCGTCTGTATGTGGCATGCTTGTCGGAGTCACCTAGTGCAG | 4230 fluorescence intensity (a.u.)
14 | ACTGCTAATTAACCCTCTATAAATGCATGCCTCTCACCACCGGAGTCACCTAGTGCAG | 30400 fluorescence intensity (a.u.)
15 | CTGTTCACACGGATTGATCATTGATGGATCCATGCTGATGCGGAGTCACCTAGTGCAG | 9220 fluorescence intensity (a.u.)
16 | GGAGTGCAAATTAGTCCGGATTTTACTGAATATTGATAACCGGAGTCACCTAGTGCAG | 3300 fluorescence intensity (a.u.)
17 | TTTGCTAATGACAAATTAATTAGGCTTAATAAATTCGTCTCGGAGTCACCTAGTGCAG | 41500 fluorescence intensity (a.u.)
18 | ATATGATTAAACTCAAGTATAGTTGAGGGACGTAAATTGGCGGAGTCACCTAGTGCAG | 19700 fluorescence intensity (a.u.)
19 | CTTTATTGATTGAGAGGAACTATCTACCTCTGTAATGACACGGAGTCACCTAGTGCAG | 39200 fluorescence intensity (a.u.)
20 | TTGTATAAATTGGCTATTAGATTGGCTATAGATTAATTGGCGGAGTCACCTAGTGCAG | 58900 fluorescence intensity (a.u.)
21 | CTTGACAGGCACCGTGATACTTGGGTTCTTGATATAACTGCGGAGTCACCTAGTGCAG | 34400 fluorescence intensity (a.u.)
22 | TCGGTATTGTGATTGAGGGGTAAGAGTAAGTTTCGGCCACCGGAGTCACCTAGTGCAG | 18700 fluorescence intensity (a.u.)
23 | ACATGGGAATTTTGGTGGGATGGGGATGGGGATGGGGAATCGGAGTCACCTAGTGCAG | 7450 fluorescence intensity (a.u.)
24 | ACCAAGTAATTGATATCTAGAAATCCGATACCTAGTACCACGGAGTCACCTAGTGCAG | 55000 fluorescence intensity (a.u.)

Row | Sequence | binding signal
25 | GCAATCAATCAATCAATCATATATCCATATCAAATTAAGCCGGAGTCACCTAGTGCAG | 61800 fluorescence intensity (a.u.)
26 | TATTTTGCTTAAATGGCTGATTAGTCAAAGCATTTGGCCACGGAGTCACCTAGTGCAG | 4720 fluorescence intensity (a.u.)
27 | ATGGAAATTGATTAGGAGATTATTGATGCGATAAGTAGTACGGAGTCACCTAGTGCAG | 37000 fluorescence intensity (a.u.)
28 | AAACAAATGATTTTATTCATTTACTCATTCATCATATCACCGGAGTCACCTAGTGCAG | 10300 fluorescence intensity (a.u.)
29 | AACTTAATTAAATTTAAAGCAGTTTGATTTTGACTAAAGTCGGAGTCACCTAGTGCAG | 31800 fluorescence intensity (a.u.)
30 | GTGCAAGGATAATTGGTGATTATATTAGTGTATATTTAAGCGGAGTCACCTAGTGCAG | 18200 fluorescence intensity (a.u.)
31 | CAGATCAATTTATCGAGATTGATCAAAAGCAAGATGATGCCGGAGTCACCTAGTGCAG | 35000 fluorescence intensity (a.u.)
32 | TCCACTTGGGTGATTAGAATCTGTCTTCCCTGTTTTAAGCCGGAGTCACCTAGTGCAG | 7670 fluorescence intensity (a.u.)
33 | GGGGATAATTTTGTAGCTCGATGACAAGTTGATTTGGTGTCGGAGTCACCTAGTGCAG | 19200 fluorescence intensity (a.u.)
34 | TTCGATCCTGACTGGAATTGGATGCCTAGTTTGCCTTGCCCGGAGTCACCTAGTGCAG | 4190 fluorescence intensity (a.u.)
35 | CAAATTGGTGGGTGATTGCTAATTTATAACTGTTCGTATTCGGAGTCACCTAGTGCAG | 64100 fluorescence intensity (a.u.)
36 | TTTACTAAGCAATCAAGATAACCTGATGTGCCTATCCATCCGGAGTCACCTAGTGCAG | 10200 fluorescence intensity (a.u.)
37 | CCTTGCAATCATTCATCAGAGGAGGAGTTCTACAGTGATGCGGAGTCACCTAGTGCAG | 3760 fluorescence intensity (a.u.)
38 | TAGAAGATAGATTGATTGATTGATATATACTATCTCTATACGGAGTCACCTAGTGCAG | 52600 fluorescence intensity (a.u.)
39 | AGGGAATTTTATGATTTGCATTGGTGCTGAGGTCAAACCCCGGAGTCACCTAGTGCAG | 7180 fluorescence intensity (a.u.)
40 | GGATAATGATTTGACATTGATTGCGGTCTCGTTATTTTCTCGGAGTCACCTAGTGCAG | 59500 fluorescence intensity (a.u.)
41 | TTGCAAATAATTTGGAAAGGTAATATGAGCTACAGCTGTGCGGAGTCACCTAGTGCAG | 7080 fluorescence intensity (a.u.)
42 | ATTTAATGTACAATCATGCTTTTCCGTACTAAATTTTGTTCGGAGTCACCTAGTGCAG | 14800 fluorescence intensity (a.u.)
43 | CCAAATTAAGTGGAAATTAATTTGCAAGCTGAGAACGATGCGGAGTCACCTAGTGCAG | 55000 fluorescence intensity (a.u.)
44 | GGGAGAGAATGTGCTAATTAATTGCATGCATGCATGCACGCGGAGTCACCTAGTGCAG | 12000 fluorescence intensity (a.u.)
45 | TTATAATTGACACTACGAGAATGGGTCTTTACTGCCGGTTCGGAGTCACCTAGTGCAG | 57700 fluorescence intensity (a.u.)
46 | AATTAATTTCTAAATACAATCATTATTCACCTCGTAATATCGGAGTCACCTAGTGCAG | 7210 fluorescence intensity (a.u.)
47 | TTGGTGATTGAATCTGAACATGCTGGCCTTTGGGATGACTCGGAGTCACCTAGTGCAG | 28400 fluorescence intensity (a.u.)

From paper PMC7819943, “Rice protein-binding microarrays: a tool to detect cis-acting elements near promoter regions in rice”
